# Pin1 inh – qHTS Assay to Find Inhibitors of Pin1 | Peptidyl-prolyl cis-trans isomerase NIMA-interacting 1 (Homo sapiens), Q13526 | Pin1 FP peptide displacement, HiFluor488, 10 min | Potency, µM (top dose mostly 115 µM), without a hit: at the top dose activity, negative = inhibition, hits mostly inhibitors | AID 504891, 2011 | hit rate 0.009% among 390,000; active = well fitted inhibition curve with a large enough effect in the polarisation, with a control signal flat, not every such curve was filed as active; inconclusive = small, poorly fitted or top-dose-only effect, or effect the other way, or a change in a side signal; inactive = no such curve, though single readings can be large or run the other way; the % refers to the polarisation; note: potency is the fitted concentration of half-maximal effect; % is set by controls: 0 for no effect and ±100 for the full control effect
# HEK293 tox – qHTS of GLP-1 Receptor Inverse Agonists: Cytotox Screen. hit rate 0.13% among 410,000. Potency, µM (highest dose often 38.3 µM), without a hit: top-dose activity change, negative = inhibition, actives largely listed as inhibitors. HEK293 cAMP-luciferase reporter cells, luminescence, 24 h;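 note: loss of luciferase light is scored as toxicity; potency is the fitted concentration of half-maximal effect; % is set by controls: 0 for no effect and ±100 for the full control effect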
#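 Seeding density was 200 cells/uL; after overnight-length (12 h) culture, 23 nL compounds went on for 24 h at 37 °C. Readout used a luciferase detection reagent, luminescence taken after 12 min at room temperature.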
# GLP-1R inv ag – qHTS of GLP-1 Receptor Inverse Agonists (Inhibition Mode). Glucagon-like peptide 1 receptor (Homo sapiens), P43220. HEK293 GLP-1R CRE-luciferase, luminescence, 24 h; GLP-1R form is constitutively active. Potency, µM (top dose mostly 38.3 µM), for inactives: at the highest dose activity change, negative = inhibition, most hits filed as inhibitors. hit rate 1.6% among 410,000. AID 624417, 2012; note: potency is the fitted concentration of half-maximal effect; % is set by controls: 0 for no effect and ±100 for the full control effect; nearly all actives have a fitted effect of over 55% in size
#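 HEK293 cells stably co-expressing a cAMP-responsive luciferase reporter and constitutively active GLP-1R were seeded, incubated 12 h, then exposed to compounds for 24 h at 37 C. Luminescence was read 12 min after detection reagent; inverse agonists lower signal.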
# miR-21 reporter – qHTS Assay for Modulators of miRNAs and/orActivators of miR-21; Potency, µM (series often up to 38.3 µM), for inactives: at the top dose activity change, positive = activation, hits mostly activators; HeLa miR-21 FLuc reporter, luciferase, 48 h; 340,000 tested, under 10 active; AID 2288, 2010;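 note: % of control where 0% means no effect; miR-21 action dims this reporter so a rising signal means less miR-21 action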
#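 Compounds were titrated across several concentrations (up to approximately 40 uM) and incubated 48 hours with HeLa miR-21-FLuc reporter cells (miR-21 target sequence downstream of FLuc, endogenous miR-21). Readout was firefly luciferase luminescence after lytic detection reagent.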
# PTHR1 agonist – qHTS for PTHR1 Agonists: Primary Screen; HEK293 GP2 PTHR1 cells, GloSensor cAMP luminescence, 1 h; Potency, µM (top dose mostly 115 µM), for inactives: at the highest dose activation, hits mostly activators; hit rate 0.075% among 410,000; AID 743266, 2014; note: potency is the fitted concentration of half-maximal effect; nearly all actives have a fitted effect of over 55% in size
# Target sequence (Q03431 whole entry, looked up): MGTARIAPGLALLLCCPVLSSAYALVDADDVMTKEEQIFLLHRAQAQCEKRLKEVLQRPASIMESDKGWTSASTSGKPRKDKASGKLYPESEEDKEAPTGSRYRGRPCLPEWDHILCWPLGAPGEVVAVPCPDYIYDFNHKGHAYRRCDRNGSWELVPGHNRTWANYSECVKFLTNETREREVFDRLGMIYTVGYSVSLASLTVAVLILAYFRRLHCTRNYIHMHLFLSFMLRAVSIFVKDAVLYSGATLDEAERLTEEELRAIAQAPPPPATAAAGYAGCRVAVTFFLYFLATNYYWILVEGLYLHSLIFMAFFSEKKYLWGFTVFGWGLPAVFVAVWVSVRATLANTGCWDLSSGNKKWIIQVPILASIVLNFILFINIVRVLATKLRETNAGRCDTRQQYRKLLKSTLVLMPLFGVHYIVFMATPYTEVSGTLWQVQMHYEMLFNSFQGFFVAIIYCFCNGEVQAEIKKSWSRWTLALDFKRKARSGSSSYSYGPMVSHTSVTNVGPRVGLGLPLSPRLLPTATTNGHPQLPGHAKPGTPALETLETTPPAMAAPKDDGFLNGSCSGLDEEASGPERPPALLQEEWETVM
#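 HEK-293-derived GP2 cells expressing PTHR1 and a GloSensor cAMP reporter, 3,000/well, plated overnight, given luciferin plus IBMX (each 0.5 mM as added) for 1 h at 37 °C, then compound for 1 h at 37 °C. Luminescence was read after 15 min at room temperature.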
# GLP-1R agonist – qHTS of GLP-1 Receptor Agonists; HEK293 GLP-1R CRE-luciferase, luminescence, 4-6 h; cells express a hypersensitive GLP-1R form; Potency, µM (titrated, usually from 45.6 µM), for the others: at the highest dose activation, actives largely listed as activators; hit rate 0.007% among 380,000; AID 624172, 2012; note: potency is the fitted concentration of half-maximal effect; % of control where 0% means no effect
# Numbers without * were called inactive; i = inactive; ? = inconclusive; nt = no result given; [ ] = remark or other dose. Rows were chosen to be rich in hits. Some 1.7% of all compounds tested hit in one or more screens of this group. Unless noted, calls come from the whole dose curve; as a rule, active = well fitted curve in the direction sought with a large enough effect; inconclusive = small, poorly fitted or top-dose-only effect, or another doubt; inactive = no such curve, though single readings can be large; an effect the other way counts as inactive or inconclusive.
SMILES,Pin1 inh,HEK293 tox,GLP-1R inv ag,miR-21 reporter,PTHR1 agonist,GLP-1R agonist
CCOc1ccc(N2C(=O)c3[nH]nc(-c4ccccc4)c3C2c2ccc(O)c(OC)c2)cc1 (stereo not given),0%,-20%,8%,4%,-33%,nt
CCCC(=O)C1=C(O)C(C(=O)OC)C(C)(C)CC1=Nc1cccc2ccccc12 (stereo not given),-2%,-4%,7.9µM*,-3%,-4%[57.5 µM],-6%
CN1[C@H]2CC(OC(=O)[C@H](CO)c3ccccc3)C[C@H]1[C@H]1O[C@H]12 (stereo not given in full),nt,nt,nt,nt,nt,2%
O=C(NCCO)c1ccc(Oc2ccc(C(F)(F)F)cc2[N+](=O)[O-])cc1,-1%,12%,10%,-1%,-11%,1%
Cc1ccc(C(=O)NCC(c2ccco2)N2CCc3ccccc3C2)cc1C (stereo not given),3%,-4%,11µM*,nt,-27%,-3%
O=C(C[C@H]1C(=O)N(c2ccc(Br)cc2)C[C@@H]1Cc1ccccc1)Nc1ccccc1,nt,-14%,?,nt,-11%,-5%
O=C(N/N=C/c1ccncc1)c1sc2ccccc2c1Cl,-18%,-11%,5%,1%,-62%,-3%
CCNc1nc(-c2sc(NC(=O)C(C)(C)C)nc2C)c(-n2cc(-c3ccccc3)nn2)s1,nt,?,10µM*,nt,-52%,-33%
CCOc1ccc(C(=O)COC(=O)c2c(-c3ccccc3)noc2C)cc1,9%,?,10µM*,nt,i,10%
CCC(=O)NC(c1ccc2c(c1)OCO2)c1cc(Cl)c2cccnc2c1O (stereo not given),-5%,nt,nt,nt,nt,nt
CC1CN(Cc2ccccc2)c2ccccc2NC1=S (stereo not given),4%,?,11µM*,5%,-25%,-3%
Cc1cc(C)n(CC(O)Cn2c3ccccc3c3ccccc32)c(=O)n1 (stereo not given),6%,-4%,16%,-10%,-19%,-1%
CCc1ccc(NC(=O)CCc2ccc(C)o2)cc1,-2%,-10%,?,-10%,17%,-2%
O=C1/C(=C/c2cccs2)N=C(c2cccs2)N1Nc1ccccc1,?,-10%,10µM*,-14%,i,5%
O=C(c1cccc(-c2ccco2)c1)N1CCCC(N2CCN(c3ccc(F)cc3)CC2)C1 (stereo not given),2%,-3%,10µM*,5%,-35%,-16%
O=C(ONC1=NCCCCC1)c1cccc([N+](=O)[O-])c1,-2%,11µM*,?,5%,-40%,14%
NC(=O)C1CCN(c2nccc(-c3ccc(Br)cc3)n2)CC1,2%,nt,nt,nt,nt,nt
O=P(O)(O)OC(Cn1cncn1)(Cn1cncn1)c1ccc(F)cc1F,nt,nt,nt,nt,nt,-2%
COC(=O)c1ccc(NC(=O)CN(Cc2ccccc2)S(=O)(=O)c2ccc(C)cc2)cc1,16%,2%,10µM*,10%,-6%,nt
CN(C)c1ccc(/C=N/NC(=O)COc2ccccc2)cc1,8%,-10%,5%,-17%,i,0%
Clc1ccc(Cn2nc(-c3ccccc3)nc2-c2ccccc2)cc1,61%,-1%,7.9µM*,-17%,-31%,0%
CCOC(=O)c1c(C)[nH]c(C)c1S(=O)(=O)N1CCC(C(=O)Nc2ccc(F)cc2F)CC1,-2%,-8%,11%,2%,i,nt
COC(=O)c1ccc(NC(=O)CN(Cc2ccccc2)S(=O)(=O)c2ccc(Cl)cc2)cc1,?,-16%,8.9µM*,28%,-42%,nt
O=[N+]([O-])c1cccc(/C=N/NC2=NCCCCC2)c1,17%,4%,7%,-45%,28%,-1%
Cc1cc2c(s1)c1cnn(Cc3c(Cl)cccc3Cl)c(=O)c1n2C,-2%,nt,nt,nt,nt,nt
SMILES,Pin1 inh,HEK293 tox,GLP-1R inv ag,miR-21 reporter,PTHR1 agonist,GLP-1R agonist
CN(C)c1ccc(/C=C/c2ccc3c4ccccc4ccc3[n+]2-c2ccccc2)cc1,43%,7.9µM*,?,?,-27%,0%
Clc1ccc2c(N/N=C/c3cccc(Br)c3)ccnc2c1,0%,?,13µM*,-15%,-22%,-3%
O=C(NCCc1csc(-c2ccc(C(F)(F)F)cc2)n1)c1ccc(F)c(F)c1,-6%,-12%,10µM*,?,-32%,-2%
CCOC(=O)c1noc2ncnc(N3CCN(c4ccccc4OC)CC3)c12,-12%,?,?,-9%,i,nt
CCCC(=O)N(Cc1cc(=O)[nH]c2ccccc12)c1ccc(C)cc1C,2%,-22%,?,-1%,-13%,6%
COc1ccc(N2CCN(C(=O)CN(c3ccccc3)S(=O)(=O)c3ccc(OC)cc3)CC2)cc1,2%,1%,0%,2%,-33%,-11%
O=C1OCCN1C(=O)[C@H]1[C@H](c2ccc([N+](=O)[O-])cc2)C(c2ccc(F)cc2)=NN1c1ccc(Br)cc1,?,-15%,10µM*,nt,i,-2%
CCC(C)Oc1nc(C)cc(C)c1S(=O)(=O)c1ccccc1C (stereo not given),-2%,7%,8.9µM*,1%,-1%,2%
O=C(NCCSc1c[nH]c2ccccc12)c1ccc(Br)o1,-7%,-17%,?,-10%,-39%,-4%
CCOC(=O)C1=CN(Cc2ccco2)S(=O)(=O)N(C)C1c1ccc2ccccc2c1 (stereo not given),37%,-11%,10µM*,nt,-14%,2%
COc1ccc(S(=O)(=O)N(C(=O)c2ccncc2)c2ccc3oc(C)c(C(C)=O)c3c2)cc1,10%,-25%,3.2µM*,?,-31%,nt
CNC(=O)CN(Cc1ccccc1)S(=O)(=O)c1ccc(Cl)cc1,-12%,4%,13%,-3%,-19%,-1%
Cc1ccc(CNCc2cn[nH]c2-c2ccc(C)cc2)cc1,-3%,nt,nt,nt,nt,nt
COc1ccc(-c2noc(CCC(=O)NC3CCN(Cc4ccccc4)CC3)n2)cc1,1%,-12%,?,6%,i,1%
Cc1cc(C)cc(C(=O)NCCc2csc(-c3ccc(C(F)(F)F)cc3)n2)c1,-1%,2%,8%,-7%,-8%,nt
O=C(Cc1ccccc1)Nc1ccc(NC(=O)C2CCCCC2)nc1,1%,-16%,7.1µM*,29%,i,5%

# From PubChem
